Assay results published in the supplement of paper PMC11219838.
Values without a mark were called inactive.

Columns and labels:
Settings in all cases: 60 µM; 5 days; temperature: 20 °C
Meloidogyne hapla J2 = assay: proportion of mobile M. hapla J2 relative to DMSO control (fraction of DMSO control); higher = more viable, less nematicidal, active = 0.7 or less
How it was run: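 About 25 M. hapla J2 were added per 96-well well in distilled water, and compound was pinned to 60 µM final (0.6% v/v DMSO). Sealed plates were shaken at 200 rpm for 5 days at 20 °C, then 2 µL 1 M NaOH was added before microscopic mobility scoring. Mobility was divided by the mean of eight DMSO wells on the same plate, and two biological replicates were averaged.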

[1] = system: Caenorhabditis elegans dauer (daf-2(e1370)); assay: proportion of mobile C. elegans dauer larvae relative to DMSO control (fraction of DMSO control); higher = more viable, less nematicidal, active = 0.63 or less; extreme values may be limits of the assay
How it was run: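 The proportion of mobile worms, relative to DMSO wells, was scored by dissection microscope and averaged over two biological replicates. Worms were C. elegans dauers, about 20 per well in liquid NGM in 96-well plates, generated from synchronized larvae on MYOB plates with E. coli OP50 at 25 °C for 48 h. They were treated with compound pinned to 60 µM final (0.6% v/v DMSO) and kept in sealed plates shaken at 200 rpm for 5 days at 20 °C.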

Ditylenchus dipsaci = assay: proportion of mobile D. dipsaci (mixed stage) relative to DMSO control (fraction of DMSO control); higher = more viable, less nematicidal, active = 0.86 or less; extreme values may be limits of the assay
How it was run: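 D. dipsaci were grown on pea plants in Gamborg B-5 agar and extracted through a filter funnel into water, and about 20 worms were added per 96-well well in distilled water. Compound was pinned to 60 µM final (0.6% v/v DMSO), and sealed plates were shaken at 200 rpm for 5 days at 20 °C. After 2 µL 1 M NaOH was added, mobile worms were scored microscopically. Mobility was expressed relative to DMSO controls and averaged over two biological replicates.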

SMILES | proportion of mobile M. hapla J2 (Meloidogyne hapla J2) | proportion of mobile C. elegans dauer larvae [1] | proportion of mobile D. dipsaci (Ditylenchus dipsaci)
COc1ccc(-c2nnc(SCC(=O)Nc3ccccc3C(C)C)o2)cc1 | 0.877 | 1 | 1
Cc1ccccc1-c1noc(COc2ccc(Cl)cc2Cl)n1 | 1.02 | 1 | 1
COc1cccc(NC(=O)c2ccccc2-c2nc(-c3ccc(F)cc3)no2)c1 | 0.822 | 1 | 1
COc1cccc(-c2nc(-c3ccc(C)cc3)no2)c1 | 0.953 | 0 (active) | 1
COc1ccc(-c2noc(COc3ccc(Cl)cc3)n2)cc1 | 1.04 | 1 | 1
Cc1ccc(-c2nnc(SCc3ccccc3F)o2)cc1 | 0.636 (active) | 1 | 1
Cc1ccccc1-c1nnc(SCc2ccc(F)cc2)o1 | 0.939 | 1 | 1
COc1ccccc1-c1noc(-c2ccc(C(C)(C)C)cc2)n1 | 1.03 | 1 | 1
COc1cccc(-c2nc(-c3ccc(Br)cc3)no2)c1 | 0.997 | 0.6 (active) | 1
COc1ccccc1-c1nnc(SCC(=O)Nc2ccc(C)cc2)o1 | 1.03 | 1 | 0.885
Cc1ccccc1OCc1nc(-c2ccc(Br)cc2)no1 | 0.788 | 1 | 1
COc1nc(C)ccc1-c1noc(-c2ccccc2C)n1 | 0.668 (active) | 1 | 1
Cn1cc(C(=O)CSc2nnc(-c3cccc(Cl)c3)o2)c2ccccc21 | 0.999 | 1 | 1
O=C(CSc1nnc(-c2ccccc2)o1)OCc1ccccc1 | 0.999 | 1 | 1
COc1ccc(-c2noc(COc3ccc(C4CCCCC4)cc3)n2)cc1 | 0.62 (active) | 1 | 1
Clc1ccccc1-c1noc(-c2ccccc2Cl)n1 | 1.02 | 1 | 1
O=C(CSc1nnc(-c2cccnc2)o1)c1ccc2ccccc2c1 | 0.74 | 1 | 1
COc1ccc(Cl)cc1-c1noc(-c2cccc(C)c2)n1 | 1.05 | 1 | 1
CCOc1nc(-c2ccccc2)ccc1-c1noc(-c2cccc(C)c2)n1 | 0.805 | 1 | 1
Cc1cccc(-c2noc(COc3ccc(Cl)cc3)n2)c1 | 1.04 | 1 | 1
CC(=O)Nc1cccc(-c2nnc(SCc3ccccc3)o2)c1 | 0.976 | 1 | 1
O=C(CSc1nnc(-c2ccc(Br)cc2)o1)Nc1ccc2ccccc2c1 | 0.866 | 1 | 1
O=C(CSc1nnc(-c2ccc(Br)cc2)o1)Nc1cccc2ccccc12 | 0.923 | 1 | 1
COc1nc(-c2ccccc2)ccc1-c1noc(-c2ccccc2Cl)n1 | 0.989 | 1 | 1
COc1ccc(-c2nnc(SCc3c(Cl)cccc3Cl)o2)cc1 | 1 | 1 | 1

SMILES | proportion of mobile M. hapla J2 (Meloidogyne hapla J2) | proportion of mobile C. elegans dauer larvae [1] | proportion of mobile D. dipsaci (Ditylenchus dipsaci)
CCc1cccc(C)c1NC(=O)CSc1nnc(-c2ccccc2)o1 | 1.04 | 1 | 1
COc1ccc(-c2nc(C3CCCCC3)no2)cc1 | 0.896 | 1 | 1
Cc1ccc(-c2nnc(SCc3ccccc3Cl)o2)cc1 | 0.964 | 1 | 1
Ic1ccc(CSc2nnc(-c3ccco3)o2)cc1 | 0.872 | 1 | 1
COc1cccc(-c2nnc(SCC(=O)NC3CCCCC3)o2)c1 | 0.869 | 1 | 1
COc1cccc(-c2nnc(SCc3ccccc3)o2)c1 | 0.985 | 1 | 1
Cc1cccc(-c2noc(-c3ccc(C)c(Cl)c3)n2)c1 | 1.01 | 1 | 1
CC1CCN(C(=O)CSc2nnc(-c3cc4ccccc4o3)o2)CC1 | 0.996 | 1 | 1
Cc1cc(C)cc(NC(=O)CSc2nnc(-c3ccccc3)o2)c1 | 1.04 | 1 | 1
CCOc1ccccc1-c1nc(-c2ccc(NC(=O)c3ccncc3)cc2)no1 | 0.977 | 1 | 1
CCOc1ccc(NC(=O)CSc2nnc(-c3ccccc3Cl)o2)cc1 | 0.974 | 1 | 1
COc1ccc(-c2nnc(SCC(=O)Nc3cc(Cl)ccc3C)o2)cc1 | 0.904 | 1 | 1
Cc1ccc(-c2nc(-c3ccc(C(F)(F)F)cc3)no2)cc1 | 0.952 | 0.5 (active) | 1
O=C(CSc1nnc(-c2ccco2)o1)NC1CCCCC1 | 0.824 | 1 | 1
COc1ccc(-c2noc(-c3ccc(Br)cc3)n2)cc1 | 1.04 | 1 | 1
COc1cccc(-c2noc(COc3cc(C)cc(C)c3)n2)c1 | 1.02 | 1 | 1
O=C(CSc1nnc(-c2ccc(Br)cc2)o1)OCc1ccccc1 | 1.02 | 1 | 1
Brc1ccc(-c2noc(CSc3ccccc3)n2)cc1 | 1.09 | 1 | 1
COc1ccc(CC(=O)Nc2ccc(-c3noc(-c4ccc(F)cc4)n3)cc2)cc1 | 0.978 | 1 | 1
Cc1ccc(C(=O)Nc2ccccc2-c2nc(-c3ccncc3)no2)cc1C | 1.06 | 1 | 1
Cc1ccccc1-c1noc(COc2ccccc2)n1 | 0.764 | 1 | 1
Cn1c(SCc2nc(-c3ccccc3)no2)nnc1-c1ccco1 | 0.98 | 1 | 1
O=C(CSc1nnc(-c2cccc3ccccc23)o1)c1ccc(F)cc1 | 0.912 | 1 | 1
CC(=O)Nc1ccc(-c2nc(-c3ccccc3)no2)cc1 | 0.961 | 1 | 1
CC1CC(C)CN(C(=O)CSc2nnc(-c3ccccc3)o2)C1 (centres undefined) | 1.02 | 1 | 1

SMILES | proportion of mobile M. hapla J2 (Meloidogyne hapla J2) | proportion of mobile C. elegans dauer larvae [1] | proportion of mobile D. dipsaci (Ditylenchus dipsaci)
Ic1ccccc1-c1nc(-c2cccnc2)no1 | 1.02 | 1 | 1
Clc1ccccc1-c1noc(-c2ccncc2)n1 | 0.953 | 1 | 1
Cc1ccccc1OCc1nc(-c2ccc(F)cc2)no1 | 0.909 | 1 | 1
Cc1ccccc1CSc1nnc(-c2ccco2)o1 | 0.547 (active) | 0.5 (active) | 1
Cc1ccc(OCc2nc(-c3ccncc3)no2)cc1C | 1.03 | 1 | 1
CCOc1cc(-c2nc(-c3cc4ccccc4nc3OC)no2)cc(OCC)c1OCC | 1.04 | 1 | 1
CCOc1cc(-c2nc(-c3cccnc3)no2)cc(OCC)c1OCC | 1.05 | 1 | 1
CC1Cc2ccccc2N1C(=O)CSc1nnc(-c2ccccc2)o1 (centres undefined) | 1.03 | 1 | 1
CCCCC(=O)Nc1ccccc1-c1nc(-c2ccncc2)no1 | 1.06 | 1 | 1
Clc1ccc(-c2noc(-c3ccc4c(c3)OCCO4)n2)cc1 | 1.02 | 1 | 1
O=C(CSc1nnc(-c2cccc(Br)c2)o1)NC1CCCCC1 | 0.778 | 1 | 1
CCOc1ccc(-c2nc(-c3ccc(C)cc3)no2)cc1 | 0.966 | 0.5 (active) | 1
Clc1ccc(-c2nc(-c3cccnc3)no2)c(Cl)c1 | 1.04 | 0.625 (active) | 1
COc1cccc(OCc2nc(-c3cccc(Br)c3)no2)c1 | 0.999 | 1 | 1
Cc1ccc(CSc2nnc(-c3cccc(Br)c3)o2)c(C)c1 | 1.02 | 1 | 1
Fc1cccc(Cl)c1CSc1nnc(-c2ccccc2Cl)o1 | 0.988 | 1 | 1
COc1ccc(-c2noc(-c3ccc(C)cc3Cl)n2)cc1 | 0.969 | 1 | 1
COc1nc(-c2ccc(C)cc2)ccc1-c1noc(-c2ccc(F)cc2)n1 | 0.925 | 1 | 1
Fc1ccc(-c2nc(-c3ccc4c(c3)OCO4)no2)cc1 | 1.02 | 1 | 1
O=C(CSc1nnc(-c2ccccc2)o1)Nc1cccc(Br)c1 | 1.05 | 1 | 1
N#Cc1ccccc1NC(=O)CSc1nnc(-c2ccccc2)o1 | 0.955 | 1 | 1
COC(=O)c1ccc(Cl)c(NC(=O)CSc2nnc(-c3ccc(Cl)cc3)o2)c1 | 0.77 | 1 | 1
Cc1cc(OCc2nc(-c3ccccc3)no2)ccc1Br | 0.932 | 1 | 1
